Assay outcomes as filed in PubChem.
Compounds with a hit are over-represented: about 4.1% of the library has one in this group of screens.
DAX1 inh-1 = NR0B1 (DAX1) inhibition; P51843; HEK293 Gal4-DAX1 luciferase reporter, luminescence; inhibition, % at 6.75 µM; 340,000 compounds, 0.99% hits;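 active = inhibition above the mean over all tested compounds plus 3 SD, cut at about 4.2% in these data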;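 also: inhibition shows as a rise in luminescence from relieved DAX1 repression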
Target sequence (P51843 207-470 limits assumed): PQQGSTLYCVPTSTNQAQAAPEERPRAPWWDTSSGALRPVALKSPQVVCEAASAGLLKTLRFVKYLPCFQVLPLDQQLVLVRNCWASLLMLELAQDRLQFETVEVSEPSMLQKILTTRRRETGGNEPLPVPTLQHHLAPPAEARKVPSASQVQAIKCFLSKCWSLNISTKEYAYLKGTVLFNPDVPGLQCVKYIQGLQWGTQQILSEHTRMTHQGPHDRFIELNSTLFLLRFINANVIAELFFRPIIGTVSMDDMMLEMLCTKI
hcDAF-12 act = activates DAF-12 receptor from parasite H. contortus; HEK293 hcDAF-12 lit1-tk-luc reporter, luminescence; 0% DMSO, 100% Δ7-dafachronic acid; activation, % at 6.8 µM; 370,000 compounds, 1.4% hits;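 active = activation above the mean of all tested compounds plus 3 SD, cut at about 5.5% in these data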
DAX1 inh-2 = inhibitors of DAX1 repression of SF-1 activated StAR promoter; inhibition, % at 6.8 µM; HEK293T StAR-luciferase reporter, SF-1/DAX-1 repression relief; AID 652010; 370,000 compounds, 1.1% hits;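 active = inhibition above the mean over all tested compounds plus 3 SD, cut at about 3.6% in these data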;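 also: higher inhibition means more luminescence from relief of DAX-1 repression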
ssDAF12 agonist = S. stercoralis DAF-12 activation, primary screen | 370,000 compounds, 1% hits | activation, % at 6.8 µM | HEK293 ssDAF-12/GRIP1 lit1-tk-luc reporter, luminescence; % of 3 µM dafachronic acid response;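 active = activation above the mean over all tested compounds plus 3 SD, cut at about 0.9% in these data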
hgDAF-12 ag = activates the H. glycines DAF-12 receptor ligand-binding domain. 370,000 compounds, 1.8% hits. AID 687014. HEK293 GAL4-hgDAF12 UAS-luciferase reporter, agonist luminescence; normalized to butyrate control. activation, % at 6.8 µM;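 active = activation above a cutoff set at the mean of all screened compounds plus 3 SD, cut at about 10% in these data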
Numbers stand for hits; i = inactive; nt = no result given.

SMILES | DAX1 inh-1 | hcDAF-12 act | DAX1 inh-2 | ssDAF12 agonist | hgDAF-12 ag
CC(OC(=O)c1cc[n+]([O-])cc1)C(=O)NCc1ccccc1 (centres undefined) | 4.7 | i | i | i | i
Cc1cccc(-n2ncc3c2CCCC3NC(=O)C2CCOCC2)c1C (centres undefined) | i | i | i | i | i
Cc1nccn1CC(=O)c1ccc(O)c(O)c1 | i | i | i | i | i
CCCCNC(=O)Cn1cnc([N+](=O)[O-])n1 | 4.8 | i | i | i | i
COc1ccc(/C=C2\SC(N)=NC2=O)cc1 | 4.9 | i | i | i | i
O=[N+]([O-])c1ccc(Nc2ccc3ccccc3c2)nc1 | i | i | i | i | 11.1
Cc1ccc(-c2noc(C3CCCN(C(=O)c4ccccc4Br)C3)n2)o1 (centres undefined) | i | i | i | 1.7 | i
CN(C)S(=O)(=O)c1ccc(NC(=O)C2COc3ccccc3O2)cc1 (centres undefined) | 4.5 | i | i | i | i
CSC1=NC(=O)/C(=C/c2ccc(SC)cc2)S1 | i | i | i | i | 13
CCN(CC)CCCNC(=O)c1cc2c(=O)n(C)c3ccccc3c2n1C | 7.5 | i | i | i | i
CC1(C(=O)NS(=O)(=O)c2ccccc2)CCN1C(=O)CC(c1ccccc1)c1ccccc1 (centres undefined) | nt | i | i | i | i
CC1CCN(C(=O)CSc2nc3ccccc3s2)CC1 | 4.6 | 6.5 | i | i | 12
COc1ccc(-n2c(C)cc(-c3cn4cccc(C)c4n3)c2C)cc1 | i | i | i | i | i
O=C(NCC(=O)N1CCCCCCC1)c1ccc(Cl)cc1 | i | i | i | i | 12
Cc1cc2nc(-c3ccccc3)c(Cc3ccsc3)n2c(C)c1Br | nt | i | i | 2.0 | i
CC(C)(C)/C(O)=C/c1nc2ccccc2[nH]c1=O | i | i | i | i | i
Brc1ccc(OCc2nc3ccccc3[nH]2)cc1 | i | 6.0 | i | i | 12
COc1ccc(/C=N/NC(=S)Nc2cccc(C(=O)O)c2)cc1OC | i | i | i | i | i
CC1(c2ccccc2)CC(c2ccccc2)=Nc2ccccc2N1 (centres undefined) | i | nt | nt | nt | nt
CN1CCN(NC(=S)NC2CCCCC2)CC1 | i | i | i | i | i
CCN1CCN(CC(=O)Nc2cc(C)on2)CC1 | i | i | i | i | i
COc1c(-c2ccc(O)cc2)oc2cc(O)cc(O)c2c1=O | i | i | i | i | i
O=C(CSc1ncccn1)NCc1cccc(Cl)c1 | i | i | i | i | 12
CC(C(=O)Nc1cccnc1)C1Sc2ccccc2NC1=O (centres undefined) | i | 6.0 | i | i | i
O=P(c1ccccc1)(c1ccccc1)C(c1ccccn1)P(=O)(c1ccccc1)c1ccccc1 | nt | i | i | i | i
SMILES | DAX1 inh-1 | hcDAF-12 act | DAX1 inh-2 | ssDAF12 agonist | hgDAF-12 ag
Cc1cc(S(=O)(=O)N2CCOCC2)ccc1OCC(=O)Nc1ccc(F)cc1F | i | i | i | i | i
O=c1cc(-c2cccc(Br)c2)oc2cccc(O)c12 | i | 5.8 | i | i | i
CC(=O)NCCNC(=O)c1ccc(CSc2ccc(Cl)cc2)cc1 | i | i | i | 0.9 | i
CCOC(=O)C1=C(C)Nc2nc3ccccc3n2C1c1ccccc1 (centres undefined) | 5.4 | i | i | i | i
Cc1ccc(-c2csc(-c3ccncc3)n2)cc1 | i | i | i | i | 11
CCOc1ccc(/C=C2\CCc3ccccc3C2=O)cc1 | i | i | i | i | i
COc1ccc(-c2cc(=O)oc3cc(O)ccc23)cc1 | i | i | i | i | i
CNC(=S)Nc1ccc2[nH]c(=O)[nH]c2c1 | i | i | i | i | i
Cc1ccc2c(c1)N(C(=O)CCC(=O)N1CCC(C(N)=O)CC1)CCO2 | i | i | i | 1.3 | i
O=S1(=O)CC(N2CCSCC2)CN1Cc1cn(Cc2ccc(C(F)(F)F)cc2)nn1 (centres undefined) | nt | i | i | i | i
O=C1CCC[C@H]2C[C@H](NCc3ccco3)CC[C@]23CCCN13 | nt | i | nt | i | i
O=C(O)CCCCCNC(=O)CCn1nnc2ccccc2c1=O | 5.9 | i | i | i | i
Cc1nc2c(OCc3ccc(C#N)cc3)cccn2c1N(C)Cc1cccs1 | nt | i | i | i | i
COc1ccc(OC)c(C(=O)N/N=C/c2ccccn2)c1 | 4.6 | i | i | i | i
Cc1ccc(C(=O)NNC(=S)NC(=O)COc2ccccc2)cc1 | i | i | i | i | i
Cc1ccc2c(c1)sc1nc(=O)n(-c3ccccc3)c(=O)n12 | i | i | i | i | 12
COc1ccc(-c2cn3cc([N+](=O)[O-])ccc3n2)cc1OC | i | i | i | i | i
Cc1cc(C)n(-c2ccc(C(=O)OCC(=O)Nc3cc(Cl)ccc3[N+](=O)[O-])cc2)n1 | i | i | i | 1.2 | i
Cc1ccc(C(=O)C(C)[n+]2cccc(C(N)=O)c2)cc1 (centres undefined) | 7.1 | i | i | i | i
COc1ccc(Br)cc1/C=N/Nc1cccc(C(=O)O)c1 | i | i | i | i | i
CNC(=S)N/N=C/c1c(C)nn(-c2ccccc2)c1Cl | i | i | i | i | i
Cc1nc(-[n+]2nc(-c3ccncc3)nn2-c2ccccc2)sc1C | nt | i | i | i | i
COC(=O)[C@H](C(C)C)N1Cc2nnn(Cc3ccccc3)c2-c2ccccc2S1(=O)=O | nt | i | i | i | i
O=C(N/N=C/c1ccccc1[N+](=O)[O-])c1ccncc1 | i | i | i | i | i
O=C(/C=C/C=C/c1ccc2c(c1)OCO2)N1CCCCC1 | 5.3 | i | i | i | i
SMILES | DAX1 inh-1 | hcDAF-12 act | DAX1 inh-2 | ssDAF12 agonist | hgDAF-12 ag
CC(C)c1ccccc1NC(=O)COC(=O)c1cc([N+](=O)[O-])ccc1N1CCOCC1 | i | i | i | i | i
Cc1cc(C)cc(OC(C)CCN2CCC(C(O)(c3ccccc3)c3ccccc3)CC2)c1 (centres undefined) | nt | i | i | i | i
CN1C(=O)[C@@](O)(c2cccn2C)c2cc(Cl)ccc21 | nt | i | i | 0.9 | i
O=C(NCCc1ccc2c(c1)OCCO2)c1ccccc1F | i | i | i | i | 12.2
Cc1cccc(C(=O)NCC(=O)OCC(=O)NC2CCCCCCC2)c1 | i | i | i | i | i
COc1ccc(NC(=O)c2cc(OC)c(OC)c(OC)c2)cn1 | i | i | i | i | i
COc1cc2c(=O)n(CCC(=O)NCC3CCCO3)c(=O)n(CC(=O)c3ccc(Cl)cc3)c2cc1OC (centres undefined) | 5.3 | i | i | i | i
CCCN1C(=S)c2ccccc2C1c1ccccc1 (centres undefined) | 4.7 | i | i | 1.3 | i
C/C(=N\OC(=O)NC(C)C)c1sc(-c2ccc(Cl)cc2)nc1C | i | i | i | i | i
